Test results: PubChem BioAssay (EPA / NIEHS)
Where “and” joins values, the source holds several entries; their conditions need not be identical. Identical values can stand only once. Where a structure was tested more than once in an assay, its records may differ in their call. Calls of active or inactive are those of the source. Rule for the calls: active = hit-call score of the fitted dose curve at least 0.9, where 1 is the maximum; inactive = score below 0.9.

Legend:
[1] = BSK_CASM3C_SRB: Viability Assessment in the BioMAP Diversity Plus: CASM3C Assay (AID 2283050); conditions: primary human coronary artery smooth muscle cells;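 note: total protein by SRB staining as cytotoxicity measure in parallel cultures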
[2] = read-out: Thrombomodulin, THBD (gene 7056); assay: BSK_CASM3C_Thrombomodulin: BioMAP Diversity Plus: CASM3C Assay for Thrombomodulin Biomarker Activity (AID 2283051); conditions: primary human coronary artery smooth muscle cells; actives raise or lower the signal;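 note: thrombomodulin protein level measured by ELISA 24 h after dosing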
[3] = read-out: Tissue Factor, F3 (gene 2152); assay: BSK_CASM3C_TissueFactor: BioMAP Diversity Plus: CASM3C Assay for Tissue Factor Biomarker Activity (AID 2283052); conditions: primary human coronary artery smooth muscle cells; actives raise or lower the signal;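 note: cell surface tissue factor protein level read by ELISA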
[4] = read-out: Interferon-gamma inducible Protein 10 (IP10), CXCL10 (gene 3627); assay: BSK_hDFCGF_IP10: BioMAP Diversity Plus: hDFCGF Assay for Interferon-gamma inducible Protein 10 (IP10) Biomarker Activity (AID 2283053); conditions: primary human foreskin fibroblasts; actives raise or lower the signal
Procedure, shortened: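 Chemical-treated human skin fibroblasts (primary) were sampled at 24 h for IP-10 by ELISA. Both increases and decreases relative to DMSO were scored.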

[5] = read-out: Urokinase-type plasminogen activator receptor (uPAR), PLAUR (gene 5329); assay: BSK_CASM3C_uPAR: BioMAP Diversity Plus: CASM3C Assay for Urokinase-type plasminogen activator receptor (uPAR) Biomarker Activity (AID 2283054); conditions: primary human coronary artery smooth muscle cells; actives raise or lower the signal;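 note: cell-surface uPAR protein level quantified by ELISA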
[6] = read-out: Vascular cell adhesion molecule 1 (VCAM1), VCAM1 (gene 7412); assay: BSK_CASM3C_VCAM1: BioMAP Diversity Plus: CASM3C Assay for Vascular cell adhesion molecule 1 (VCAM1) Biomarker Activity (AID 2283055); conditions: primary human coronary artery smooth muscle cells; actives raise or lower the signal;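 note: VCAM-1 protein level quantified by ELISA on the cells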
[7] = read-out: Collagen III, COL3A1 (gene 1281); assay: BSK_hDFCGF_CollagenIII: BioMAP Diversity Plus: hDFCGF Assay for Collagen III Biomarker Activity (AID 2283056); conditions: primary human foreskin fibroblasts; actives raise or lower the signal
Procedure, shortened: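 Response relative to DMSO, fitted in both directions, reflects ELISA-measured collagen III in human primary skin fibroblasts 24 h after compound addition.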

[8] = read-out: Epidermal growth factor receptor (EGFR), EGFR (gene 1956); assay: BSK_hDFCGF_EGFR: BioMAP Diversity Plus: hDFCGF Assay for Epidermal growth factor receptor (EGFR) Biomarker Activity (AID 2283057); conditions: primary human foreskin fibroblasts; actives raise or lower the signal
Procedure, shortened: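 Cell-based multiplexed assay in primary human foreskin fibroblasts. EGFR is read by ELISA 24 h after treatment and compared with DMSO controls.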

[9] = read-out: Interleukin-8 (IL8), CXCL8 (gene 3576); assay: BSK_hDFCGF_IL8: BioMAP Diversity Plus: hDFCGF Assay for Interleukin-8 (IL8) Biomarker Activity (AID 2283058); conditions: primary human foreskin fibroblasts; actives raise or lower the signal
Procedure, shortened: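 Fibroblast monolayers (human foreskin, hDFCGF) received test chemical for 24 h before ELISA detection of IL-8; either increases or decreases relative to DMSO count as activity.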

[10] = BSK_hDFCGF_Proliferation: Cell Proliferation Assessment in the BioMAP Diversity Plus: hDFCGF Assay (AID 2283059); conditions: primary human foreskin fibroblasts;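 note: curves fitted for both rise and fall of signal versus DMSO baseline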
Procedure, shortened: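 Steps: dose primary human dermal fibroblasts (foreskin); […] fix in 10% TCA; stain with 0.1% SRB; read 560 nm; fit gain or loss of signal against DMSO.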

[11] = read-out: Macrophage colony-stimulating factor (MCSF), CSF1 (gene 1435); assay: BSK_hDFCGF_MCSF: BioMAP Diversity Plus: hDFCGF Assay for Macrophage colony-stimulating factor (MCSF) Biomarker Activity (AID 2283060); conditions: primary human foreskin fibroblasts; actives raise or lower the signal
Procedure, shortened: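 fibroblasts (human foreskin, primary), 24 h post-dose; M-CSF by ELISA; bidirectional fit, DMSO = baseline.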

[12] = BSK_hDFCGF_SRB: Viability Assessment in the BioMAP Diversity Plus: hDFCGF Assay (AID 2283061); conditions: primary human foreskin fibroblasts;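 note: cells exposed to compound for 24 h before the read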
Procedure, shortened: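 SRB-based viability read on primary human skin fibroblasts at 24 h: TCA fixation, 0.1% dye, 560 nm. Gain or loss of signal is fitted against the DMSO negative control.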

[13] = read-out: TIMP metallopeptidase inhibitor 1 (TIMP1), TIMP1 (gene 7076); assay: BSK_hDFCGF_TIMP1: BioMAP Diversity Plus: hDFCGF Assay for TIMP metallopeptidase inhibitor 1 (TIMP1) Biomarker Activity (AID 2283062); conditions: primary human foreskin fibroblasts; actives raise or lower the signal
Procedure, shortened: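 Bidirectional curve fitting against DMSO baseline yielded this endpoint, based on ELISA detection of TIMP-1 in primary human foreskin fibroblasts exposed to compound for 24 h.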

[14] = read-out: Monokine induced gamma interferon (MIG), CXCL9 (gene 4283); assay: BSK_hDFCGF_MIG: BioMAP Diversity Plus: hDFCGF Assay for Monokine induced gamma interferon (MIG) Biomarker Activity (AID 2283063); conditions: primary human foreskin fibroblasts; actives raise or lower the signal
Procedure, shortened: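 Endpoint derived by bidirectional fitting relative to DMSO; MIG quantified via ELISA in primary human foreskin fibroblasts harvested 24 h after dosing.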

[15] = read-out: Matrix Metallopeptidase 1 (MMP1), MMP1 (gene 4312); assay: BSK_hDFCGF_MMP1: BioMAP Diversity Plus: hDFCGF Assay for Matrix Metallopeptidase 1 (MMP1) Biomarker Activity (AID 2283064); conditions: primary human foreskin fibroblasts; actives raise or lower the signal
Procedure, shortened: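 Human foreskin fibroblasts exposed to chemical for 24 h; MMP1 detected by ELISA, with DMSO as baseline for bidirectional fitting.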

[16] = read-out: Vascular cell adhesion molecule 1 (VCAM1), VCAM1 (gene 7412); assay: BSK_hDFCGF_VCAM1: BioMAP Diversity Plus: hDFCGF Assay for Vascular cell adhesion molecule 1 (VCAM1) Biomarker Activity (AID 2283065); conditions: primary human foreskin fibroblasts; actives raise or lower the signal;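 for AC50: VCAM-1 protein level quantified by ELISA after 24 h chemical exposure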
Procedure, shortened: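 Measured after 24 h chemical treatment of primary human skin fibroblasts, VCAM-1 was detected by ELISA and concentration-response analysed in both directions versus DMSO vehicle.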

[17] = read-out: Plasminogen activator inhibitor-1 (PAI1), SERPINE1 (gene 5054); assay: BSK_hDFCGF_PAI1: BioMAP Diversity Plus: hDFCGF Assay for Plasminogen activator inhibitor-1 (PAI1) Biomarker Activity (AID 2283066); conditions: primary human foreskin fibroblasts; actives raise or lower the signal
Procedure, shortened: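 Human skin fibroblast cultures receive chemical for 24 h before PAI-1 is measured by ELISA; signal changes are fitted bidirectionally against DMSO-treated wells.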

[18] = read-out: Intercellular Adhesion Molecule 1 (ICAM1), ICAM1 (gene 3383); assay: BSK_KF3CT_ICAM1: BioMAP Diversity Plus: KF3CT Assay for Intercellular Adhesion Molecule 1 (ICAM1) Biomarker Activity (AID 2283067); conditions: primary human keratinocytes with fibroblasts; actives raise or lower the signal
Procedure, shortened: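 Bidirectional curve fitting against a DMSO baseline was applied to ICAM-1 ELISA signal from primary human skin co-cultures harvested 24 h after treatment, with SRB staining of parallel wells for overt cytotoxicity.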

[19] = read-out: Interferon-gamma inducible Protein 10 (IP10), CXCL10 (gene 3627); assay: BSK_KF3CT_IP10: BioMAP Diversity Plus: KF3CT Assay for Interferon-gamma inducible Protein 10 (IP10) Biomarker Activity (AID 2283068); conditions: primary human keratinocytes with fibroblasts; actives raise or lower the signal
Procedure, shortened: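 KF3CT co-culture (keratinocytes + foreskin fibroblasts), 24 h compound, IP-10 by ELISA; bidirectional fit vs DMSO baseline.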

[20] = BSK_KF3CT_SRB: Viability Assessment in the BioMAP Diversity Plus: KF3CT Assay (AID 2283069); conditions: primary human keratinocytes with fibroblasts;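 note: fitted for both signal gain and loss against DMSO baseline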
Procedure, shortened: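 Overt cytotoxicity is assessed as total protein by sulforhodamine B staining in parallel human skin co-cultures at 24 h after dosing. DMSO serves as negative control and baseline.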

Measured: AC50

COC(=O)N(OC)c1ccccc1COc1ccn(-c2ccc(Cl)cc2)n1
active: [2] 31.2 µM | [6] 11.7 µM | [7] 800 nM | [9] 5.63 µM | [10] 1.84 µM | [11] 20 µM | [12] 13.4 µM | [15] 4.62 µM | [17] 2.46 µM | [19] 6.72 µM
inactive: all other assays above

N#CC(CCc1ccc(Cl)cc1)(Cn1cncn1)c1ccccc1 (stereo not given)
active: [10] 1.78 µM
inactive: all other assays above

OC(c1ccc(Cl)cc1)(c1cncnc1)c1ccccc1Cl (stereo not given)
active: [2] 16.6 µM | [10] 20 µM | [15] 11.5 µM | [17] 16.6 µM
not listed: [12]
inactive: all other assays above

COc1nc(C)nc(NC(=O)NS(=O)(=O)c2ccccc2CCC(F)(F)F)n1
active: [4] 148 nM and 33.8 µM and 3.97 µM | [7] 213 nM | [15] 0.439 µM
inactive: [1] | [2] | [3] | [5] | [6] | [7] | [8] | [9] | [10] | [12] | [13] | [14] | [15] | [16] | [17] | [18] | [19] | [20]

CCCCNC(=O)OCC#CI
active: [1] 30.5 µM and 30.6 µM | [2] 4.72 µM and 36.3 µM | [3] 24.6 µM | [4] 3.5 µM and 5.34 µM | [5] 12.7 µM and 13.9 µM | [6] 11.1 µM and 14.6 µM | [7] 7.69 µM and 7.7 µM | [8] 11.6 µM | [9] 10.2 µM and 11 µM | [10] 134 nM and 534 nM | [13] 7.08 µM and 26 µM | [14] 5.27 µM and 3.85 µM | [15] 8.48 µM and 7.13 µM | [16] 3.08 µM and 10.7 µM | [17] 7.77 µM and 7.46 µM | [18] 35.1 µM and 15.5 µM | [19] 33.2 µM and 11.9 µM | [20] 29.3 µM and 18 µM
inactive: [3] | [8]
